Test results published in PubChem BioAssay AID1259417 (TB Discovery Research, Infectious Disease Research Institute, 2018).
Screen size: about 1,100 compounds; about 760 (69%) were called active. No rule for the calls is given here. So high a share suggests a set chosen from earlier hits. The list shows a part of the results.

Assay: M. tuberculosis growth inhibition, HTS (AID 1259417);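 also: bacteria grown with compound for 5 days at 37 °C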
Conditions: stronger effect = higher value, concentration not given here
[1] = M. tuberculosis DsRed fluorescence growth inhibition
[2] = M. tuberculosis growth inhibition

Row | Compound | inhibition [1] | inhibition [2] [%]
1 | CC1=NN(C(=S)Cc2ccccc2)C(C)(O)C1 (stereo not given) | 5.87% (inactive) | 14.6
2 | CC1CC(C)CN(C(=O)Nc2ccc(Cl)c(Cl)c2)C1 (stereo not given) | 9.98% (inactive) | 2.73
3 | Cc1cc(C)n(-c2nc(NC(C)C)nc(NC(C)C)n2)n1 | 43.1% (active) | 41.4
4 | Cc1ccccc1Nc1nc(NCc2ccco2)c2ccccc2n1 | -6.74% (inactive) | -22.5
5 | COC(=O)COc1ccc2cc(-c3ccc(OC)c(OC)c3)c(=O)oc2c1 | 26.7% (active) | 45
6 | Cc1cc(NC(=O)CSc2nnnn2-c2ccccc2C)no1 | 56.3% (active) | 88.3
7 | Cc1cc(Cl)ccc1NC(=O)CCc1ccc(S(=O)(=O)NCC(C)C)cc1 | 95.3% (active) | 83.6
8 | Cc1[nH]c2ccccc2c1SCCNC(=O)c1cc2ccccc2oc1=O | 5.93% (inactive) | 16.9
9 | COC(=O)c1c(NC(=O)c2cccc(OC)c2)sc2c1C(C(=O)OC)CC2 (stereo not given) | 1.52% (inactive) | -13.4
10 | CC(=O)N1CCN(c2ccc(NC(=S)NC(=O)c3cc4ccccc4o3)cc2)CC1 | 3.83% (inactive) | -6.94
11 | COC(=O)CSc1ncnc2c1cnn2-c1ccc(F)cc1 | 27.3% (active) | 86.2
12 | CCOC(=O)COc1ccc2c(=O)c(-c3ccccc3F)coc2c1C | 77.2% (active) | 94.8
13 | CCOC(=O)c1c(C)oc2ccc(OC(=O)c3cccs3)cc12 | -0.261% (inactive) | 2.41
14 | CCOC(=O)COc1ccc2c(=O)c(-c3ccccc3Cl)c(C)oc2c1C | 41.3% (active) | 87.5
15 | Cc1ccc(-c2nnc3sc(CCc4ccccc4)nn23)cc1 | 100% (active) | 100
16 | COC(=O)COc1ccc(NC(=O)COc2cccc(C)c2)cc1 | 68.1% (active) | 90.9
17 | CC(C)OC(=O)CSc1nnc(-c2ccc(Cl)cc2Cl)o1 | 73% (active) | 86.2
18 | O=C(Nc1nnc(-c2ccc(Cl)cc2)o1)c1ccco1 | 20% (active) | 48.4
19 | CCOC(=O)CN(C#N)c1nc(N(C)C)nc(N(C)C)n1 | 98.5% (active) | 98.9
20 | CCCn1nnc(NC(=O)COc2ccc(C3CCCCC3)cc2)n1 | 26.3% (active) | 72.9
21 | CCC(Sc1nc2ccccc2o1)C(=O)Nc1nnc(C)s1 (stereo not given) | 92.7% (active) | 96.2
22 | CCc1nnc(NC(=O)c2cc3ccccc3oc2=O)s1 | 1% (active) | 47
23 | COc1ccc(Cc2nn3c(-c4ccccc4)nnc3s2)cc1 | 100% (active) | 100
24 | CC(=N/N=C1\NC(=O)C(Cc2ccc(F)cc2)S1)c1ccc(Cl)cc1 (stereo not given) | 8.19% (inactive) | -27.8
25 | CCc1ccc(Oc2nc([N+](=O)[O-])nn2C)cc1 | 98% (active) | 95.4
26 | FC(F)(F)c1ccccc1Nc1nc(-c2ccccn2)cs1 | 90.1% (active) | 86.1
27 | COc1cccc(-n2nnnc2S(=O)(=O)Cc2ccccc2)c1 | 100% (active) | 101
28 | O=C(Nc1sc2c(c1C(=O)Nc1ccccc1)CCC2)c1cccc(Br)c1 | 0.927% (inactive) | -1.38
29 | CSCCC(NC(=O)c1cc([N+](=O)[O-])cc([N+](=O)[O-])c1)c1nc2ccccc2[nH]1 (stereo not given) | 51.9% (active) | 71.3
30 | O=C(Nc1nc2c(s1)CCCC2)c1ccc(Br)s1 | 42.7% (active) | 18.9
